Reference: PubChem BioAssay (Tox21)
Results filed as inconclusive are left out. A call without a number means that no potency is given here. The source made the active and inactive calls. Calls follow the shape of the dose curve; as a rule, active = well fitted cell-killing curve with a large enough effect in the repeat runs; inconclusive = weak or mixed curves, or effect the other way; inactive = flat fitted curve, though single readings scatter.

Columns and labels:
[1] = cAMP Responsive Elements (CRE) small molecule antagonists, cell-based qHTS assay: qHTS cell viability counter screen (AID 2060913); also: nearly all actives have a fitted effect of over 40% in size
How it was run: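 Cytotoxicity counter screen multiplexed with the CRE-bla antagonist read: HEK293T cells in DMEM with dialyzed FBS and 25 mM HEPES were treated 3 hrs under 0.25 uM final NKH477, then viability measured by CellTiter-Glo luminescence.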

[2] = cAMP Responsive Elements (CRE) small molecule agonists, cell-based qHTS assay: qHTS cell viability counter screen (AID 2060914); also: nearly all actives have a fitted effect of over 50% in size
How it was run: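 Luminescence read-out (CellTiter-Glo, 30 min RT) of ATP-based viability in CRE-bla HEK 293T cells, run in the same wells as the β-lactamase reporter assay after 3 h compound treatment at 37 °C.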

| SMILES | Potency [1] | Potency [2] |
| --- | --- | --- |
| Cn1cc(C2=C(c3cn(C4CCN(Cc5ccccn5)CC4)c4ccccc34)C(=O)NC2=O)c2ccccc21 | inactive | inactive |
| CC[N+]1(C)CCCC1 | inactive | inactive |
| C1CCNCC1 | inactive | inactive |
| CC[C@H]1C[C@H]2[C@@H]3CCC4=CC(=O)CC[C@@H]4[C@H]3CC[C@]2(C)[C@H]1O | inactive | inactive |
| C=CCc1ccc(OC)cc1 | inactive | inactive |
| CCOS(=O)(=O)OCC | inactive | inactive |
| CCCCCCCCOC(=O)c1ccc(C(=O)OCCCCCCCC)c(C(=O)OCCCCCCCC)c1 | inactive | inactive |
| C=CC(C)=O | inactive | inactive |
| CC(C1CC1)C(O)(Cn1cncn1)c1ccc(Cl)cc1 (centres undefined) | inactive | inactive |
| O=[N+]([O-])O[C@H]1CO[C@H]2[C@@H]1OC[C@H]2O[N+](=O)[O-] | inactive | inactive |
| Nc1cc2c3c(c1)C(c1ccccc1)=N[C@@H](NC(=O)c1cccnc1)C(=O)N3CC2 | inactive | inactive |
| CN1C(=O)CCS(=O)(=O)C1c1ccc(Cl)cc1 (centres undefined) | inactive | inactive |
| O=C(CCl)CCl | inactive | inactive |
| O=[N+]([O-])c1cccc(CCl)c1 | inactive | inactive |
| BrCC(Br)(Br)Br | inactive | inactive |
| CCNc1nc(NC(C)C(C)C)nc(SC)n1 (centres undefined) | inactive | inactive |
| COC(=O)C(C)N(C(=O)Cc1ccccc1)c1c(C)cccc1C (centres undefined) | inactive | inactive |
